For assay [1], the system named is Wnt5a (protein binding on small-molecule microarray). The assay is described as follows: Wnt5a binders on small-molecule microarray, primary screen, biophysical, 635/667 nm fluorescence (AID 1142).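 Also: fluorescence read at 667 nm with signal to noise per printed feature.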 As to conditions: 635 nm fluorescence, higher = more signal.
Assay [2] can be described thus: cell viability in Huh7 cells, primary screen, cytotoxicity control for HCV replication inhibitor project, CellTiter-Glo luminescence, basal, 48 h (AID 1143).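 Also: Huh7 hepatoma cells carrying a hepatitis C replication reporter with no stimulus; test concentration not given here.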 As to conditions: Huh7 HCV replicon, higher = more signal, called active from +8 up or from −8 down. (ATP-based viability assays read luminescence as a measure of living cells.)
Assay [3] is described as follows: P. aeruginosa biofilm formation inhibitors, primary screen, PAO1 strain, BacTiter-Glo luminescence, LB-PBS (AID 1144). As to conditions: 12 h, higher = more signal.
Assay [4] in a line: CREB reporter modulators without forskolin, primary screen, cell-based, PC12, CRE-LacZ reporter, unstimulated (AID 1145). As to conditions: no forskolin, luminescence, 4.5 h, higher = more signal, called active from +8 up or from −8 down.
Assay [5] can be described thus: CREB reporter modulators under forskolin, primary screen, cell-based, PC12, CRE-LacZ reporter, forskolin-stimulated (AID 1146).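 Also: PC12 cells with 6xCRE LacZ reporter stimulated by forskolin 10 µM; beta-galactosidase reporter signal reflecting CREB driven transcription.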 As to conditions: luminescence, 4.5 h, higher = more signal, called active from +8 up or from −8 down.
Assay [6] addresses Streptavidin (Streptomyces avidinii) (UniProt P22629). Kind of assay: streptavidin binders on small-molecule microarray, primary screen, artefact control for SMM compound annotation, biophysical, 635/667 nm fluorescence (AID 1147).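 Also: signal reflects streptavidin binding to arrayed compounds as a control protein.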 The note with it: streptavidin binding, higher = more signal.
Assay [7] in a line: small-molecule binders of probe aInhba, primary screen, biochemical, small-molecule microarray, 635/667 nm fluorescence (AID 1148).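 Also: score merges 667nm spot fluorescence with signal-to-noise for antibody binding to printed compounds.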 The note with it: higher = more signal.
The target of assay [8] is Torsin-1A (Homo sapiens) (UniProt O14656). Kind of assay: torsin A binders from cell lysate, primary screen, small-molecule microarray, wild-type, 635/667 nm (AID 1149). As to conditions: COS7 hTOR1A-WT lysate, 635 nm fluorescence, higher = more signal.
Torsin-1A (Homo sapiens), sequence (O14656 whole entry, looked up): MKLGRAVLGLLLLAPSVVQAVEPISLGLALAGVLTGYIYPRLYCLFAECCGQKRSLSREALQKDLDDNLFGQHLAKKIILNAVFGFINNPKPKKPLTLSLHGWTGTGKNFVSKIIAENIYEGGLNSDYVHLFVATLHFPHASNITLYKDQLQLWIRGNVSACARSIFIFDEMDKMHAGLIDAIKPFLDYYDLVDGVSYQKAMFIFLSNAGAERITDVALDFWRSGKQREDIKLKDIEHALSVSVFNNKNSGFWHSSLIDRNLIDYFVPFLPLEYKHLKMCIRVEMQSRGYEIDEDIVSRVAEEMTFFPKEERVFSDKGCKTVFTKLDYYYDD
Assay [9] has the same target. Kind of assay: small-molecule binders of mutant TOR1A in lysate, primary screen, cell lysate, small-molecule microarray, COS7 lysate, 635/667 nm fluorescence (AID 1150).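 Also: score pools 667 nm emission and signal to noise measuring lysate protein binding.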 The note with it: COS7 hTOR1A mutant lysate, 635 nm fluorescence, higher = more signal.
The subject of assay [10] is Sonic hedgehog protein (Shh). The assay is described as follows: small-molecule binders of Shh protein, primary screen, biochemical, small-molecule microarray, 635/667 nm fluorescence (AID 1151).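 Also: Shh protein binding to compounds spotted on small-molecule microarray slides; score combines spot fluorescence intensity with signal-to-noise across triplicate slides.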 The note with it: small-molecule microarray binding, 635 nm fluorescence; higher = more signal.
A short description of assay [11]: E. coli DRC41 culture turbidity changes, primary screen, E. coli filamentation inducer project, strain DRC41, OD650, 48 h (AID 1152).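 Also: E. coli MC1000 strain DRC41 lacking acrAB efflux pump and sulA.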 As to conditions: E. coli DRC41 (acrAB sulA), higher = more signal, called active from +8 up or from −8 down.
Assay [12] can be described thus: small-molecule binders of probe aLefty1, primary screen, biochemical, small-molecule microarray, 635/667 nm fluorescence (AID 1153).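 Also: score merges spot fluorescence with signal-to-noise ratio from the scanned slide images.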 The note with it: higher = more signal.
The nature of assay [13]: PSAC antagonists in infected red cells, primary screen, cell-based, P. falciparum Indochina, OD700, 1 h (AID 1154). The note with it: P. falciparum Indochina infected RBC osmotic lysis, higher = more signal, called active from +8 up or from −8 down.
A short description of assay [14]: PSAC antagonists in infected red cells, primary screen, cell-based, P. falciparum Indochina, OD700, 2 h (AID 1155).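 Also: lysis reports solute entry through the parasite surface anion channel PSAC; channel blockers reduce lysis of infected cells.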 As to conditions: P. falciparum Indochina infected erythrocytes, osmotic lysis OD700; higher = more signal, called active from +8 up or from −8 down.
The nature of assay [15]: osmotic lysis modulators in infected erythrocytes, primary screen, PSAC antagonist project, cell-based, P. falciparum Indochina, OD700, 3 h (AID 1156). The note with it: higher = more signal, called active from +8 up or from −8 down.
A short description of assay [16]: PSAC antagonists in infected red cells, primary screen, cell-based, P. falciparum Indochina, OD700, 18 h (AID 1157). As to conditions: P. falciparum Indochina infected erythrocytes, osmotic lysis OD700, 18 h; higher = more signal, called active from +8 up or from −8 down.
The nature of assay [17]: modulators of S6 phosphorylation in cells, primary screen, cell-based, A549, cytoblot, luminescence, serum-stimulated (AID 1158).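 Also: serum-stimulated A549 lung adenocarcinoma cells; signal is phosphorylated S6 detected by cytoblot immunostaining with HRP secondary.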 The note with it: A549 phospho-S6 cytoblot, 5 h, higher = more signal.
For assay [18], the target named is NADPH oxidase 2 (Homo sapiens) (UniProt P04839). Kind of assay: NOX2-dependent H2O2 signal modulators, primary screen, NOX inhibitor project, cell-based, HEK293-NOX2, PMA-stimulated, Amplex Red fluorescence (AID 1159). Also: test concentration not given here. The note with it: 45 min, higher = more signal, called active from +8 up or from −8 down.
NADPH oxidase 2 (Homo sapiens), sequence (P04839 whole entry, looked up): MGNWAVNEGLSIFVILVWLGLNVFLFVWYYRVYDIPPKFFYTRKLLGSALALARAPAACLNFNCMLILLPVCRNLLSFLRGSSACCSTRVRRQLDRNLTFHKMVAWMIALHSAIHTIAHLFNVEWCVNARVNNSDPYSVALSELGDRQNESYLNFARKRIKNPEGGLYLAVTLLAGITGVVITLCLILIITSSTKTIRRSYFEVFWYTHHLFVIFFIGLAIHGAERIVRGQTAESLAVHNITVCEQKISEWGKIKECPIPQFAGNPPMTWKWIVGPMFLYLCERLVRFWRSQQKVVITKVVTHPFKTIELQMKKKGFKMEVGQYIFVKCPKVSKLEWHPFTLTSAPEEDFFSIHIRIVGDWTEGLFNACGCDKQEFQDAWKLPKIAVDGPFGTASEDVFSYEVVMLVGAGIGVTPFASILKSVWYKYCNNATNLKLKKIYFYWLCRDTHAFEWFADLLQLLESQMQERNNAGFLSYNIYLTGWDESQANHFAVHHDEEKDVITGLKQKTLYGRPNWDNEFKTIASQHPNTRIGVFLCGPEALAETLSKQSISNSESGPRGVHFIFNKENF
For assay [19], the target named is NADPH oxidase 4 (Homo sapiens) (UniProt Q9NPH5). Kind of assay: NOX4-dependent H2O2 signal modulators, primary screen, NOX inhibitor project, cell-based, HEK293-NOX4, tetracycline-induced, Amplex Red fluorescence (AID 1160). As to conditions: 45 min, higher = more signal, called active from +8 up or from −8 down.
NADPH oxidase 4 (Homo sapiens), sequence (Q9NPH5 whole entry, looked up): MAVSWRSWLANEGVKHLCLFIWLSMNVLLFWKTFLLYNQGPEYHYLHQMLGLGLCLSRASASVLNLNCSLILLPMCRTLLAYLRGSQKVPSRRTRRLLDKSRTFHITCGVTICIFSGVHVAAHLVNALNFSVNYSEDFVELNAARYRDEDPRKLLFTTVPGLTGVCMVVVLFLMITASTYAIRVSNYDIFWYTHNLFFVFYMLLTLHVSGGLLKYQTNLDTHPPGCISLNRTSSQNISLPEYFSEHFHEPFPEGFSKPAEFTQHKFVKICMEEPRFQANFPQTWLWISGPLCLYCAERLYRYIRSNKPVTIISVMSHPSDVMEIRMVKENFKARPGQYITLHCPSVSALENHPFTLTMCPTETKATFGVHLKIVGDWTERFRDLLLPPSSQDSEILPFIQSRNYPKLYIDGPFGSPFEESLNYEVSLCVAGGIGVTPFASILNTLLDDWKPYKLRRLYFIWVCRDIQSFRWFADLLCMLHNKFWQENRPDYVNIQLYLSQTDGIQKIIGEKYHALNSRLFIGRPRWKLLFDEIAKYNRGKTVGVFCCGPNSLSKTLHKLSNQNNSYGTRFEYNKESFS
Assay [20] addresses NADPH oxidase 5 (Homo sapiens) (UniProt Q96PH1). Kind of assay: NOX5-dependent H2O2 signal modulators, primary screen, NOX inhibitor project, cell-based, HEK293-NOX5, Amplex Red fluorescence (AID 1161). The note with it: HEK293-NOX5, ionomycin, 45 min, higher = more signal.

The source made the active and inactive calls. Unless noted, no rule for the calls is given here.

NADPH oxidase 5 (Homo sapiens), sequence (Q96PH1 whole entry, looked up): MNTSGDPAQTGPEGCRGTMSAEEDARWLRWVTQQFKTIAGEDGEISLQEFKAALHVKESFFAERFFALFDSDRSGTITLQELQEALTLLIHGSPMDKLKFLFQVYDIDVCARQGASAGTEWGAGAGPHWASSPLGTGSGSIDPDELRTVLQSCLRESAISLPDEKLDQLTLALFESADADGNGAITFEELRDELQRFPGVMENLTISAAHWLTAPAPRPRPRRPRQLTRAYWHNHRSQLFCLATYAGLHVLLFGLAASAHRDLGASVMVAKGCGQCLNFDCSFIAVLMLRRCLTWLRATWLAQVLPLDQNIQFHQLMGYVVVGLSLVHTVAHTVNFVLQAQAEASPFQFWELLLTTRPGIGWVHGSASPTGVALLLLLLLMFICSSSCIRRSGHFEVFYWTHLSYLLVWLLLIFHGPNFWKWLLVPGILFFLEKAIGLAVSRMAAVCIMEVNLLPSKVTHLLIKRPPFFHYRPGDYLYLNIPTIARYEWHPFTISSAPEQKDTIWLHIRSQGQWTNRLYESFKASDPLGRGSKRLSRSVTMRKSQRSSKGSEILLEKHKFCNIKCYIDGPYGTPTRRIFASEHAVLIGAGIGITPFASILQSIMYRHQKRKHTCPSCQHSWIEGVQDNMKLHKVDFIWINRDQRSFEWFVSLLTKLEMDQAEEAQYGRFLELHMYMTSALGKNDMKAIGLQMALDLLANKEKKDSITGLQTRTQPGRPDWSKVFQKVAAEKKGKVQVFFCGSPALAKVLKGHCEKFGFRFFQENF
Streptavidin (Streptomyces avidinii), sequence (P22629 whole entry, looked up): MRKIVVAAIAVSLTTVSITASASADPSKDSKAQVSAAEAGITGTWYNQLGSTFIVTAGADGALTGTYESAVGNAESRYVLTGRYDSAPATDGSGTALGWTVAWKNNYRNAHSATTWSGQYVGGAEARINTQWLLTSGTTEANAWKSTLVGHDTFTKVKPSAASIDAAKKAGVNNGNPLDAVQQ

`CCOC(=O)[C@H](CC(C)C)NC(=O)CCC1CC(OC(=O)NCc2ccc3c(c2)OCO3)CC2(CCCC(COC(=O)NCCOC)O2)O1` (stereo not given in full): the composite z-score in assay [1] is -0.0334; in [6], 0.0301; in [7], -0.0006; in [8], -0.0402; in assay [9], 0.354; in assay [10], 1.46. This compound yielded a composite z-score in [12] of 0.292. The z-score was -0.413 (inactive) in assay [2]; 0.211 (inactive) in [3]; 0.56 (inactive) in assay [4]; 0.59 (inactive) in [5]; -2.3 (inactive) in [11]; 1.3 (inactive) in assay [13]. In addition, the z-score in [14] is 0.529 (inactive); in [15], -0.535 (inactive); in assay [16], 0.0508 (inactive); in assay [17] it was -0.421; in assay [18] it was -0.288 (inactive); in [19], -0.0492 (inactive). Also, the z-score in assay [20] amounted to 0.144.

`CC(CCN1CCCc2nc(C)c(C)cc21)=NO[C@@H](C)c1cn([C@H](CO)Cc2ccccc2)nn1`: the composite z-score in assay [1] is 0.0241; in [6] it was 0.525; in assay [7], 0.153; in assay [8] it was 0.639; in [9], 0.686; in assay [10], 0.71. Also, in [12], the composite z-score is -0.193. Moreover, the z-score in assay [2] was -0.0864 (inactive); in assay [3] it was 0.0842 (inactive); in [4], -1.21 (inactive); in assay [5] it was -0.82 (inactive); in assay [11], 1.15 (inactive); in assay [13] it was 0.202 (inactive). Also, the z-score was 0.0178 (inactive) in [14]; 0.0882 (inactive) in assay [15]; 0.392 (inactive) in assay [16]; 0.137 in assay [17]; -0.588 (inactive) in [18]; 0.313 (inactive) in [19]. Further, in [20], the z-score is 0.351.

As to `CCOC(=O)CCN1C(=O)[C@H]2[C@H]3[C@H](O)[C@H](O)CC(=O)[C@@H]3CC[C@H]2C1=O`, the composite z-score in assay [1] is 0.352; in assay [6], 0.182; in assay [7] it was -0.179; in assay [8], 0.205; in [9], 0.5; in assay [10], 0.757. In [12], this compound had a composite z-score of -0.407. Besides, the z-score in assay [2] was -0.19 (inactive); in assay [3], -0.401 (inactive); in [4] it was 0.527 (inactive); in assay [5], -0.671 (inactive); in assay [11] it was -0.851 (inactive); in assay [13], 0.781 (inactive). Besides, the z-score in assay [14] is 0.411 (inactive); in [15], -0.737 (inactive); in [16] it was 0.305 (inactive); in assay [17], -0.373; in assay [18], 0.583 (inactive); in assay [19], 0.41 (inactive). In assay [20], this compound displayed a z-score of -0.0545.

Turning to `O=C1C[C@H](c2ccccc2)[C@H](c2ccc(Br)cc2)O1`, the composite z-score in assay [1] was 0.0974; in assay [6], 0.521; in [7], -0.128; in [8], -0.0753; in [9], -0.022; in assay [10], 0.212. In addition, the composite z-score in assay [12] is -0.464. The z-score is -1.52 (inactive) in assay [2]; -1.42 (inactive) in assay [3]; 0.375 (inactive) in [4]; -0.0385 (inactive) in assay [5]; -1.16 (inactive) in [11]; -0.142 (inactive) in assay [13]. For the same compound, the z-score in assay [14] was -1.13 (inactive); in assay [15] it was -0.0291 (inactive); in [16] it was -1.6 (inactive); in [17], 1.61; in [18], 0.146 (inactive); in assay [19], -0.255 (inactive). In addition, in assay [20], the z-score was -0.446.

In the case of `COC(OC)[C@@H](C)[C@H](OC)[C@@H](C)[C@H](OC)c1ccccc1`, the composite z-score was 0.3 in assay [1]; -0.211 in assay [6]; -0.321 in [7]; 0.237 in [8]; -0.252 in assay [9]; 0.155 in assay [10]. In addition, the composite z-score in [12] was -0.235. Also, the z-score in [2] is -0.609 (inactive); in assay [3], -1.32 (inactive); in [4], 1.46 (inactive); in assay [5], 0.0401 (inactive); in assay [11], 0.215 (inactive); in assay [13] it was -0.271 (inactive). Also, the z-score in [14] was -0.947 (inactive); in assay [15], -0.75 (inactive); in [16], -1.06 (inactive); in [17], 1.67; in assay [18], 0.491 (inactive); in assay [19] it was 0.153 (inactive). In assay [20], this compound registered a z-score of 0.577.

For the origin of these results see PubChem BioAssay.
